POLH inh: DNA polymerase eta (human) inhibition | Q9Y253 | recombinant Pol eta, fluorescent DNA replication assay | Potency, µM (titrated, usually from 114 µM), most hits filed as inhibitors | actives 1.2% (n = 390,000) | AID 588591
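Fluorescent replication assay: 50 nM final substrate added after a 15 min room-temperature compound preincubation with 10 nM enzyme. Signal taken at 0 min and again at 10 min.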
POLK inh: DNA polymerase kappa (human) inhibition; Q9UBT6; purified Pol kappa, fluorescent DNA synthesis assay, 10 min; Potency, µM (highest dose often 107 µM), most hits filed as inhibitors; actives 0.53% (n = 400,000); AID 588579
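Here, compound and 10 nM enzyme are combined for 15 min at room temperature; adding 50 nM substrate (final) starts DNA synthesis, tracked by fluorescence at 0 and 10 min against buffer-only wells.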
POLB inh: inhibitors of human DNA polymerase beta | AID 485314 | actives 1.3% (n = 340,000) | P06746 | Potency, µM (doses to about 114 µM), hits mostly inhibitors | Pol beta primer extension/strand displacement, fluorescence kinetic
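Pol beta (10 nM) and compounds were preincubated 15 min at room temperature, then 50 nM substrate (final) started primer extension/strand displacement. Reads were taken at 0 and 10 min; concentration-response data were fitted to a four-parameter Hill equation.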
WRN helicase inh: WRN helicase (human) inhibition; Potency, µM (doses to about 114 µM), actives largely listed as inhibitors; Q14191; actives 0.46% (n = 360,000); WRN helicase unwinding, fluorescent forked duplex, kinetic; AID 651768; note: nearly all actives have a fitted effect of over 55% in size
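Enzyme (20 nM final) and test compound sit together 15 min at room temperature before substrate addition. Substrate is a single-forked duplex oligonucleotide (100 nM) labelled with fluorophore and quencher, with 2 mM ATP; helicase unwinding raises red fluorescence, read kinetically.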
PI5P4Ka inh: inhibitors of human PI5P4K alpha; actives 1.2% (n = 330,000); P48426; max response, %; PI5P4Kalpha enzyme, ADP-Glo luminescence, 60 min; stronger effect = lower value; active = max response of -50% or lower; inconclusive = between -30% and -50%; inactive = -30% or higher; note: value at the top dose of about 77 µM
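Quantitative HTS of the MLSMR library against PI5P4Kalpha with substrate. ATP added last at 5 microM final; room temperature, 60 minutes. Remaining ATP depleted, ADP converted and read as luminescence.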
Pol iota inh: DNA polymerase iota (human) inhibition | Pol iota fluorescent replication assay, 10 min | Potency, µM (series often up to 115 µM), most hits filed as inhibitors | actives 1% (n = 390,000) | AID 588590
Target sequence (Q9UNA4 whole entry, looked up): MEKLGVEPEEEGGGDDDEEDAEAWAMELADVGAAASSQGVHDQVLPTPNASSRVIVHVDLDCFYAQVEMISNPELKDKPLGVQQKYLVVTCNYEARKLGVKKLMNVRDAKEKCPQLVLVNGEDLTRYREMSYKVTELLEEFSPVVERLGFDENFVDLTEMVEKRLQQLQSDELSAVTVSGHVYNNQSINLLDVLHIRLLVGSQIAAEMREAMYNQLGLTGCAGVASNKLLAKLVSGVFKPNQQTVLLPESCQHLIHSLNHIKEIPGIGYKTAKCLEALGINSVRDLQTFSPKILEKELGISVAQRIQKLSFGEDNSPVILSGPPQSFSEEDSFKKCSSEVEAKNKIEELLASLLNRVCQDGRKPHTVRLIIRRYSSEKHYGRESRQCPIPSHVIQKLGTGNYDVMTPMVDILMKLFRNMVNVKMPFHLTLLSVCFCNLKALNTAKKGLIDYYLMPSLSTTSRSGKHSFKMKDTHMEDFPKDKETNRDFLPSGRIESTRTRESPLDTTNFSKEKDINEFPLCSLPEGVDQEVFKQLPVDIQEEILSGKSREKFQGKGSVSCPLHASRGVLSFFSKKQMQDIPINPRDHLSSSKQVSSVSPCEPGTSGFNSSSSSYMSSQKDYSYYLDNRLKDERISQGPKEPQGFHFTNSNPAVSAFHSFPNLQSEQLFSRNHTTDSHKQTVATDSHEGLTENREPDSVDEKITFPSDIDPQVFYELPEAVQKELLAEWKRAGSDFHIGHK
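Fluorescent replication assay read twice, at 0 min and 10 min after adding 50 nM (final) substrate. Enzyme (10 nM) and compounds were first incubated 15 min at room temperature; enzyme-free buffer wells were negative controls.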
Large screens that a line does not name were inactive; ! = not confirmed by another sample. Rows were chosen to be rich in hits. Some 2.8% of all compounds tested hit in one or more screens of this group. Unless noted, calls come from the whole dose curve; as a rule, active = well fitted curve in the direction sought with a large enough effect; inconclusive = small, poorly fitted or top-dose-only effect, or another doubt; inactive = no such curve, though single readings can be large; an effect the other way counts as inactive or inconclusive.

O=C1NC(=O)N(Cc2ccco2)C(=O)/C1=C/c1ccc(-c2cccc([N+](=O)[O-])c2)o1	POLH inh 8.91µM, POLK inh 22.4µM, POLB inh 17.8µM, WRN helicase inh 22.4µM, PI5P4Ka inh -80.2, Pol iota inh 7.94µM
N#CC1=C(N)Oc2n[nH]c(-c3cccs3)c2C1c1ccco1 (configuration not stated)	POLH inh inconclusive, Pol iota inh 13µM
COc1ccc2c(c1OC)CN1CCc3cc4c(cc3[C@H]1C2)OCO4	none (no result: POLB inh)
OC[C@@H](O)[C@H]1O[C@@H]2OC(C(Cl)(Cl)Cl)O[C@H]2[C@H]1O (some centres not stated)	none (no result: POLH inh, POLB inh, WRN helicase inh, PI5P4Ka inh, Pol iota inh)
CCCCC/C=C\C/C=C\C/C=C\C/C=C\CCCC(N)=O	none (no result: POLH inh, POLB inh, WRN helicase inh, PI5P4Ka inh, Pol iota inh)
Cc1csc2nc(COC(=O)c3ccccc3NC(=O)c3ccc(F)cc3)cc(=O)n12	none (no result: WRN helicase inh, PI5P4Ka inh)
Cc1cc(O)c2c(c1)C(=O)c1cc(O)cc(O)c1C2=O	POLH inh inconclusive, POLK inh inconclusive, POLB inh 11µM, PI5P4Ka inh -58, Pol iota inh inconclusive
O=C1NC(=O)N(c2ccc3c(c2)OCO3)C(=O)/C1=C\c1ccc(-c2ccccc2C(=O)O)o1	POLH inh 10µM, POLK inh 79µM, POLB inh 10µM, WRN helicase inh 56µM, PI5P4Ka inh -52, Pol iota inh 20µM
N#Cc1c(/N=C/c2c(O)n(Cc3ccco3)c(=O)[nH]c2=O)sc2c1CCCC2	POLH inh 14µM, POLK inh 22µM, POLB inh 32µM, WRN helicase inh 56µM, Pol iota inh 10µM (no result: PI5P4Ka inh)
O=C(N/N=C/c1c(O)n(Cc2ccc(F)cc2)c(=O)[nH]c1=O)c1ccccc1	PI5P4Ka inh inconclusive
CCCCn1c(O)c(/C=N/NC(=O)c2ccncc2)c(=O)[nH]c1=S	POLH inh inconclusive, POLB inh inconclusive, WRN helicase inh 32µM, PI5P4Ka inh inconclusive
O=C(Nc1cccc(C(=O)Nc2cc(C(=O)Nc3ccc([S+](=O)([O-])[O-])c4cc([S+](=O)([O-])[O-])cc(SOOO)c34)ccc2F)c1)Nc1cccc(C(=O)Nc2cc(C(=O)Nc3ccc([S+](=O)([O-])[O-])c4cc([S+](=O)([O-])[O-])cc([S+](=O)([O-])[O-])c34)ccc2F)c1	POLK inh 0.0597µM (no result: POLH inh, POLB inh, WRN helicase inh, PI5P4Ka inh, Pol iota inh)
Cc1ccc(-n2sc3ccccc3c2=O)cc1	WRN helicase inh inconclusive, PI5P4Ka inh -104
Oc1c(Br)c(Br)c(Br)c(Br)c1Br	POLH inh inconclusive, POLK inh inconclusive, PI5P4Ka inh -60, Pol iota inh inconclusive (no result: POLB inh)
CC(=O)[O][Hg][c]1ccccc1	none (no result: POLH inh, POLB inh, WRN helicase inh, PI5P4Ka inh, Pol iota inh)
CNc1cc(Cl)c2nonc2c1[N+](=O)[O-]	POLB inh 89µM, WRN helicase inh inconclusive, Pol iota inh 10µM
O=C1NC(=O)N(c2ccccc2)C(=O)/C1=C/c1coc2ccc(O)cc2c1=O	POLH inh inconclusive, POLK inh inconclusive, WRN helicase inh inconclusive, PI5P4Ka inh -66, Pol iota inh 22µM
CC(C)c1ccc(N2C(=O)NC(=O)/C(=C\c3cnc(-c4ccccc4)nc3)C2=O)cc1	WRN helicase inh inconclusive, PI5P4Ka inh inconclusive
O=C1NC(=O)C(=Cc2ccc(-c3ccc(S(=O)(=O)N4CCOCC4)cc3)o2)C(=O)N1	PI5P4Ka inh inconclusive, Pol iota inh 25µM
COc1ccc(/C=C2\C(=O)NC(=O)N(Cc3ccccc3)C2=O)c(OC)c1OC	Pol iota inh inconclusive
CC1COC2=C1C(=O)C(=O)c1c2ccc2c1CCCC2(C)C (configuration not stated)	POLK inh 28µM (no result: POLH inh, POLB inh, WRN helicase inh, PI5P4Ka inh, Pol iota inh)
O=c1c2ccccc2nc(/C=C/c2ccc(O)cc2)n1-c1cccc(O)c1	POLH inh 56.2µM, POLK inh inconclusive, POLB inh 3.98µM, WRN helicase inh inconclusive, Pol iota inh 25.1µM
COc1ccc(/C=C/C=C2C(=O)NC(=S)NC2=O)cc1	POLH inh 25µM, WRN helicase inh 45µM, PI5P4Ka inh -50, Pol iota inh inconclusive (no result: POLB inh)
NC(=O)[C@H](Cc1ccccc1)NC(=O)[C@H](Cc1c[nH]c2ccccc12)NC(=O)[C@@H]1CCCN1C(=O)[C@@H](N)Cc1ccc(O)cc1	none (no result: POLH inh, POLB inh, WRN helicase inh, PI5P4Ka inh, Pol iota inh)
COCCCn1c(N)c(C(=O)NCCC(C)C)c2nc3ccccc3nc21	Pol iota inh 4.5µM (no result: PI5P4Ka inh)
CN1CC[C@@]2(C)c3cc(OC(=O)Nc4ccccc4)ccc3N(C)[C@@H]12	none (no result: POLH inh, POLB inh, WRN helicase inh, PI5P4Ka inh, Pol iota inh)
O=C(Cn1c(=O)oc2ccccc21)NCCc1ccccc1	none
O=C(NCc1ccc(Cl)cc1)C1CCCN(C(=O)c2cnn(-c3ccc(F)cc3)c2-n2cccc2)C1 (configuration not stated)	none (no result: WRN helicase inh, PI5P4Ka inh)
CCCCC/C=C\C/C=C\C/C=C\C/C=C\CCCC(=O)NCC(=O)O	POLH inh 0.5µM, POLK inh 7.5µM!, POLB inh 1.4µM, Pol iota inh 2.2µM (no result: WRN helicase inh, PI5P4Ka inh)
COCCN(C(=O)CCl)c1c(C)cccc1C	none (no result: POLH inh, POLB inh, WRN helicase inh, PI5P4Ka inh, Pol iota inh)
COc1ccccc1-c1nc2c(c(SCc3cccc(Cl)c3)n1)Cc1c(CO)cnc(C)c1O2	none (no result: WRN helicase inh, PI5P4Ka inh)
COc1ccc(C=C(C(=O)O)c2ccc(OC)cc2)cc1	none (no result: POLB inh)
Cc1cc(/C=C2/C(=O)NC(=O)N(c3ccccc3)C2=O)c(C)n1-c1ccc(F)cc1	POLH inh inconclusive, Pol iota inh inconclusive (no result: POLB inh)
COc1ccc(C=C2C(=O)NC(=S)NC2=O)cc1OC	WRN helicase inh 45µM, PI5P4Ka inh -50, Pol iota inh inconclusive (no result: POLB inh)
Cc1ccc(CC2C(=O)N(C)C(=O)N(C)C2=O)s1	Pol iota inh inconclusive (no result: PI5P4Ka inh)
O=C(N/N=C\C1C(=O)NC(=S)N(c2ccccc2)C1=O)c1ccc(O)cc1 (configuration not stated)	PI5P4Ka inh -57
NC(Cc1cc(O)c(O)cc1O)C(=O)O (configuration not stated)	POLH inh 0.282µM, POLK inh 0.67µM, POLB inh 0.112µM, Pol iota inh 0.398µM (no result: WRN helicase inh, PI5P4Ka inh)
COC(=O)C1=C(c2ccc3ccccc3c2)C[C@@H]2CC[C@H]1N2C(=O)NCc1ccco1	POLH inh 35µM, POLK inh inconclusive (no result: POLB inh)
CCCCCCC(=O)N/N=C/c1c(O)n(CCc2ccccc2)c(=O)[nH]c1=O	PI5P4Ka inh inconclusive
Cc1ccc(C(=O)Nc2ccc(S(=O)(=O)N3CCC(c4nc5ccccc5s4)CC3)cc2)cc1	none (no result: WRN helicase inh, PI5P4Ka inh)
COC(=O)C1=C(c2ccc3ccccc3c2)C[C@@H]2CC[C@H]1N2C(=O)NCC1CC1	none (no result: POLB inh)
